Assay outcomes deposited in PubChem BioAssay by National Center for Advancing Translational Sciences (NCATS).
Pin1 inhibitor: human Pin1 inhibition; Q13526; Potency, µM (titrated, usually from 115 µM), hits mostly inhibitors; 390,000 tested, 0.009% active; Pin1 FP peptide displacement, HiFluor488, 10 min; active = well fitted inhibition curve with a large enough effect in the polarisation, with a control signal flat, not every such curve was filed as active; inconclusive = small, poorly fitted or top-dose-only effect, or effect the other way, or a change in a side signal; inactive = no such curve, though single readings can be large or run the other way; the % refers to the polarisation
Target sequence (Q13526 whole entry, looked up): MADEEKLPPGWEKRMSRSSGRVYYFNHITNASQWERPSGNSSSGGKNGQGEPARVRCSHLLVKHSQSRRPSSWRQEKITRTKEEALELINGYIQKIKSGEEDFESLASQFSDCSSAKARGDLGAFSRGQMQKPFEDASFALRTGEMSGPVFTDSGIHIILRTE
ClpP mod: qHTS Assay for Activators of ClpP; purified B. subtilis ClpP, FRET peptide cleavage, 20 min; Potency, µM (doses to about 57.5 µM); 340,000 tested, 1.9% active; active = well fitted falling curve with a large enough effect; inconclusive = small, poorly fitted or top-dose-only effect; inactive = no such curve, though single readings can be large or run the other way; also: the source files actives as falling curves though it sought activators and does not explain the sign; nearly all actives have a fitted effect of over 65% in size
Target sequence (P80244 whole entry, looked up): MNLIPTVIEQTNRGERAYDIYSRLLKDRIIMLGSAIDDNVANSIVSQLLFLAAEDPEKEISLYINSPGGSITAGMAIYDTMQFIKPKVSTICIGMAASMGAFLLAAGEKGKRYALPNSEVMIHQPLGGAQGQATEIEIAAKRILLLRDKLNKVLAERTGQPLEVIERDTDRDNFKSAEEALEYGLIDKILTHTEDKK
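Purified B. subtilis ClpP, 10 microg/mL final in Tris/HCl pH8 with KCl, BSA, glycerol and Tween-20, cleaved an Abz/nitrotyrosine-quenched decapeptide. Fluorescence (ex 320, em 430) was read at 0 and 20 min at room temperature. Delta was normalized to 5.8 microM ADEP and DMSO/no-enzyme controls.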
PKM2 act: activators of human pyruvate kinase M2; purified PKM2, Kinase-Glo ATP luminescence, activation; response scale: 0% is enzyme alone, no compound; Potency, µM (doses to about 57.5 µM), hits mostly activators; P14618; AID 1631; 260,000 tested, 0.34% active; also: nearly all actives have a fitted effect of over 55% in size
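Kinase-Glo luminescence reports ATP generated from ADP (0.1 mM) and PEP (0.5 mM) by purified hPK-M2 after 1 h at room temperature, pH 7.2 imidazole buffer; intermediate enzyme activity allows detecting inhibitors and activators.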
USP2a inh: blocks human ubiquitin-specific protease USP2a | 330,000 tested, 0.01% active | USP2 core, Ub-CHOP2 coupled fluorogenic reporter, 485/531 | Potency, µM (titrated, usually from 38.3 µM), actives largely listed as inhibitors
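Cell-free coupled assay: 10nM USP2 core preincubated 30min RT with compound in Tris-HCl pH 8.0/CaCl2/CHAPS buffer, then 25nM Ub-CHOP2 and 25nM reporter substrate; fluorescence (Ex 485/Em 531) read after 60min RT, normalized to NEM inhibition, concentration-response curves fitted.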
IL2 activator: IL-2 activation; IL-2 activation reporter assay, cell-based qHTS; stimulated with anti-CD3/CD4/CD28 beads; in transgenic mouse T cells; activation, % (series mostly up to about 46 µM); 360,000 tested, 0.065% active; AID 652025; in the data active = activation above about 50%; inconclusive = mostly about 30% to 49%
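First, unstimulated transgenic mouse T cells were exposed to compound for 60 min. Next, anti-CD3/anti-CD4-coated beads with anti-CD28 were added. Finally, after 18 h at 37 degrees C, EGFP and DsRed were imaged.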
Integrin act MD: activators of alpha7 integrin expression for muscular dystrophy; Potency, µM (top dose mostly 38.3 µM), usual class: activators; 350,000 tested, 0.064% active; AID 624291; alpha7betagal myoblasts, beta-gal FDG fluorescence, 48 h; also: nearly all actives have a fitted effect of over 60% in size
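alpha7betagal+/- myoblasts (passage 13, 250/well) treated 48 h at 37C with compounds at 1:260 dilution of DMSO stock. Lysed, then beta-galactosidase activity read as FDG fluorescence (ex 480/em 540) after 30 min, with pre-read for autofluorescence.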
ClpP validation: inhibits B. subtilis ClpP protease, hit validation | 470 tested, 40% active | AID 743245 | purified B. subtilis ClpP, FRET-FV substrate cleavage, 20 min | shares compounds with ClpP mod | Potency, µM (highest dose often 57.5 µM), most hits filed as inhibitors; also: nearly all actives have a fitted effect of over 70% in size
Hits are given with their value; - = inactive; ? = inconclusive; . = not tested or not shown; [ ] = remark or other dose. An excerpt weighted towards active compounds, which were near 1.9% of everything screened. Unless noted, calls follow the shape of the dose curve; as a rule, active = well fitted curve in the direction sought with a large enough effect; inconclusive = small, poorly fitted or top-dose-only effect, or another doubt; inactive = no such curve, though single readings can be large; an effect the other way counts as inactive or inconclusive.

SMILES | Pin1 inhibitor | ClpP mod | PKM2 act | USP2a inh | IL2 activator | Integrin act MD | ClpP validation
O=C(Nc1cccc(Cl)c1)c1nc[nH]c1C(=O)NCc1ccccc1 | - | - | . | - | - | - | ?
O=S(=O)(c1cccc(C(F)(F)F)c1)N1CCN(c2nc(-c3ccccc3)nc3ccccc23)CC1 | - | - | . | . | . | . | .
CCOC(=O)c1cc2c(=O)n3ccccc3nc2n(CC2CCCO2)c1=NC(=O)c1ccccc1C (stereo unspecified) | - | - | . | . | . | . | .
Cc1ccc(C)c(Nc2nc3c(S(=O)(=O)c4ccccc4)nnn3c3ccccc23)c1 | - | - | - | - | - | - | 22µM
O=C(NCc1ccccc1)C(c1cccc2ccccc12)n1c(=O)c(-c2cc3ccccc3[nH]2)nc2ccccc21 (stereo unspecified) | . | - | . | . | - | . | -
COc1ccc(Cn2ccc3nc(C)c(C(=O)NCc4ccc(SC)cc4)cc3c2=O)cc1 | - | - | . | . | . | . | 24.3µM
Cn1cc(CN2CCN(c3ncccn3)CC2)c(-c2cccc(Cl)c2)n1 | - | - | - | - | - | - | -
CCC1(c2ccc(F)cc2)NC(=O)N(CC(=O)N2c3ccccc3NC(=O)C2(C)C)C1=O (stereo unspecified) | - | - | . | - | - | - | .
COc1ccc2oc(C(=O)OC(C)C(=O)Nc3ccc(N4CCOCC4)cc3)c(C)c2c1 (stereo unspecified) | ? | - | . | - | - | - | .
CN1CCOc2cc(S(=O)(=O)N3CCN(c4nc(-c5cccs5)nc5ccccc45)CC3)ccc21 | - | ? | . | . | . | . | .
COc1cccc(CNC(=O)c2ccc(NC(=O)CC3SC(N4CCCC4)=NC3=O)cc2)c1 (stereo unspecified) | - | 2.82µM | . | - | - | - | -
Cc1cccc(-n2c(=O)[nH]c3c(C(N)=O)nc(CC(C)C)nc32)c1 | - | 10µM | - | - | - | - | 4.85µM
Cc1ccc(NC(=O)c2ccc(NC(=O)c3ccccc3)cc2)cc1C | - | - | - | - | - | - | 24µM
Cc1ccc(NC(=O)C2CCN(c3nc(C)cc(C)n3)CC2)cc1 | - | ? | - | - | - | - | .
O=C(O)c1ccc2cc(-c3ccc(O)c(C45CC6CC(CC(C6)C4)C5)c3)ccc2c1 | . | . | - | . | . | . | .
CCN(CC)S(=O)(=O)c1cccc2cccnc12 | - | - | - | - | - | - | .
COCCCNC(=O)CC(NS(=O)(=O)c1ccc(C)cc1)c1ccco1 (stereo unspecified) | - | 3.16µM | - | - | - | - | -
COc1ccc(NC(=O)c2ccco2)cc1NC(=O)c1cc2ccccc2o1 | - | - | - | - | - | - | 19µM
COc1ccc2nc3c(cc2c1)c(NC(=O)CC(C)C)nn3CC(C)C | - | - | . | - | - | - | .
CCCN1CNc2c(c(=O)[nH]c(=S)n2CCc2ccccn2)C1 | - | - | . | . | . | . | .
O=C(Nc1ccccc1Cl)c1cc2c(-c3ccccc3)nn(-c3ccccc3)c2s1 | ? | ? | . | . | . | . | 19.3µM
Cc1c(C)c2ccc(OCC(=O)Nc3ccc(N4CCC(C)CC4)cc3)cc2oc1=O | - | - | . | - | - | - | -
CCOC(=O)c1ccc(N2N=C(C)/C(=C/C=C/c3ccco3)C2=O)cc1 | - | - | - | - | - | - | .
Cc1nc2c3cccnc3nn2c(C)c1CCC(=O)NCc1ccccc1Cl | - | - | . | . | . | . | .
COc1cc(OC)c(-c2nn3c(-c4cc(C)[nH]n4)nnc3s2)cc1OC | - | - | . | . | . | . | .
SMILES | Pin1 inhibitor | ClpP mod | PKM2 act | USP2a inh | IL2 activator | Integrin act MD | ClpP validation
CCCCNC(=O)C1CCN(c2nc(C)cc(C)n2)CC1 | - | - | - | - | - | - | .
Cc1nn(-c2ccccc2)c2sc(C(=O)O)cc12 | ? | - | - | - | - | - | .
CC(C)(C)C(=O)OCCNc1nc(-c2cccs2)nc2ccccc12 | - | - | . | . | . | . | .
O=C(Nc1ccc(-c2nc3ncccc3o2)cc1)c1ccc(Br)o1 | - | - | - | - | - | - | .
c1ccc2c(N=NN3CCCCC3)ccnc2c1 | . | - | . | . | . | . | .
Fc1cccc2sc(Nc3nc4cc5c(cc4s3)OCCO5)nc12 | - | - | - | - | - | - | .
CNC(=O)c1ccsc1NC(=O)c1sc2ccccc2c1Cl | ? | - | - | - | - | - | ?
Cc1ccc(CC(=O)N2CCN(c3cccc(C(F)(F)F)c3)CC2)cc1 | - | 10µM | - | - | - | - | -
CN(C(=O)Cc1ccccc1OC(=O)c1ccccc1)c1ccccc1I | - | . | . | . | . | . | .
COc1c(C(=O)Nc2ccc(Br)cn2)ccc2ccccc12 | - | - | . | - | - | - | .
Cc1ccccc1N(CC(=O)Nc1ccc(S(=O)(=O)N2CCOCC2)cc1)S(C)(=O)=O | - | - | - | - | - | ? | -
NC(=O)c1sc2nc3c(c(-c4ccco4)c2c1N)CCC3 | - | - | - | - | - | - | .
Cc1cc(C)cc(N(CC(=O)Nc2ccc(-c3nc4ccc(C)cc4s3)cc2)S(C)(=O)=O)c1 | - | 10µM | - | - | - | - | 19µM
O=C(NC1CCCCC1)N(Cc1cc2cc3c(cc2[nH]c1=O)OCCO3)CC1CCCO1 (stereo unspecified) | - | 10µM | - | - | - | -[7.66 µM] | ?
CC(=O)Nc1cccc(C(=O)OCC(=O)NC(=O)C2CCCCC2)c1 | - | - | . | . | . | . | .
O=C(Nc1ccc2ccccc2c1)C(c1ccccc1)n1c(=O)c(-c2cc3ccccc3[nH]2)nc2ccccc21 (stereo unspecified) | . | - | . | . | - | . | -
O=S(=O)(c1ccccc1)N1CCC2(CC1)OCCN2S(=O)(=O)c1cccs1 | - | - | . | - | - | ? | -
CC(=O)c1cccc(NC(=O)CC2SC(N3CCCCC3)=NC2=O)c1 (stereo unspecified) | - | - | - | - | - | - | .
Cc1cccc(-c2cc(NC(=O)c3ccccc3C)n(-c3ccccc3)n2)c1 | - | - | . | . | . | . | .
COc1cc2c(cc1NC(=O)CN1CCN(S(=O)(=O)c3ccccc3F)CC1)oc1ccccc12 | - | 3.55µM | - | - | - | - | ?
Cc1ccc2c(c1)N(C(=O)CCC(=O)NCc1cccs1)CCO2 | - | - | . | . | . | . | .
Nc1c(Br)cc(/C=C/c2ccnc3ccccc23)cc1Br | . | - | . | . | . | . | .
